Measured values taken from PubChem BioAssay (NCATS).
Records with an inconclusive call do not appear. Where a call stands in place of a potency, no number is given. Active and inactive are the calls of the source. Calls follow the shape of the dose curve; as a rule, active = well fitted curve in the direction sought with a large enough effect; inconclusive = small, poorly fitted or top-dose-only effect, or another doubt; inactive = no such curve, though single readings can be large; an effect the other way counts as inactive or inconclusive.

What was measured:
[1] = molecular target: Calcium and integrin-binding protein 1 (Homo sapiens) (UniProt Q99828); experiment: Validation qHTS for Identification of Calcium Integrin Binding protein 1 (CIB1) Competitor (AID 1508618)
Calcium and integrin-binding protein 1 (Homo sapiens), sequence (Q99828 whole entry, looked up): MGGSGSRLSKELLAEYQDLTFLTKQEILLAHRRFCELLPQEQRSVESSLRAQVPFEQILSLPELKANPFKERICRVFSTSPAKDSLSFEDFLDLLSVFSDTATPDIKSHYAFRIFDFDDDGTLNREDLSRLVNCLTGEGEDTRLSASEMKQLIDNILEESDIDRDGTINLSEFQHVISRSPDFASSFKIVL
Summary of the method: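 Fluorescence polarization with 1 uM CIB1-GST and 100 nM FITC-alphaIIb peptide in HEPES pH 7.4, NaCl, 5 mM CaCl2, Tween20. Compounds at up to 114 uM final, preincubated with protein 15 min; read after 15 min more at RT.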

[2] = Primary qHTS for small molecule stabilizers of the endoplasmic reticulum resident proteome: Secreted ER Calcium Modulated Protein (SERCaMP) assay (AID 1508630)
Summary of the method: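 The SH-SY5Y reporter protocol was run at 3 concentrations up to 38.3 uM (primary) or 11 concentrations (follow-up): 16 h compound, 100 nM thapsigargin for 4 h, then extracellular luciferase luminescence.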

Papain (Carica papaya) = Papain (Carica papaya) (UniProt P00784); experiment: Primary qHTS assay for inhibitors of the protease papain (AID 1645873);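 also: papain turnover of Z-FR-AMC read as the AMC fluorescence gain over 10 min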; also: potency is read from the fitted curve at half-maximal effect
Papain (Carica papaya), sequence (P00784 whole entry, looked up): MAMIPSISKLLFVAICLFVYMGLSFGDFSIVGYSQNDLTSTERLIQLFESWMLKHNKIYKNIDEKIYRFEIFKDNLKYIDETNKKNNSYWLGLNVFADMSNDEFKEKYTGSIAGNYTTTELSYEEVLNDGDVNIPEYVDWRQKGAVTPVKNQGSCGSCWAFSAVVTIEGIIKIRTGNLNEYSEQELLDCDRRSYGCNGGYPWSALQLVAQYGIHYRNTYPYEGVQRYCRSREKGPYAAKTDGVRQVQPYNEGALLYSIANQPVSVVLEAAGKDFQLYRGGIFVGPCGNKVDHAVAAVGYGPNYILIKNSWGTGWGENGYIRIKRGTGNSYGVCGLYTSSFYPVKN

Structure (SMILES) | Potency [1] | Potency [2] | Potency (Papain (Carica papaya))
COc1ccccc1N1CCN(CCCNc2c(C)c(=O)n(C)c(=O)n2C)CC1 | inactive | inactive | inactive
C=C(C)C1CC=C(C(=O)O)CC1 (centres undefined) | inactive | inactive | inactive
CNc1cc(NS(=O)(=O)c2ccc(N)cc2)nc(NC)n1 | inactive | inactive | inactive
CCCCC[C@H](CC(=O)NO)C(=O)N[C@H](C(=O)N1CCC[C@H]1CO)C(C)C | inactive | inactive | inactive
O=c1ccn([C@@H]2O[C@H](COP(=O)(O)OP(=O)(O)O)[C@@H](O)[C@H]2O)c(=O)[nH]1 | inactive | inactive | inactive
O=c1cc(-c2ccccc2)[nH]c2nc(Cl)ccc12 | inactive | inactive | inactive
CCCn1c(=O)c2[nH]c(C3CCCC3)nc2n(CCC)c1=O | inactive | inactive | inactive
OC[C@H]1O[C@@H](n2cnc3cncnc32)[C@H](O)[C@@H]1O | inactive | inactive | inactive
O=[N+]([O-])c1cccc2cn[nH]c12 | inactive | inactive | inactive
O=C(O)C1CCCNC1 (centres undefined) | inactive | inactive | inactive
N[C@@H](Cc1ccc(O)c(I)c1)C(=O)O | inactive | inactive | inactive
COc1ccccc1N1CCN(CCCCN2C(=O)c3ccccc3C2=O)CC1 | inactive | inactive | inactive
C=CC[C@H](N)C(=O)O | inactive | inactive | inactive
CCSC(=N)N | inactive | inactive | inactive
CCCCOc1cc(CC2CNC(=O)N2)ccc1OC (centres undefined) | inactive | inactive | inactive
N=C(N)SCCN | inactive | inactive | inactive
O=C(O)c1cc2cc(F)ccc2[nH]1 | inactive | inactive | inactive
c1ccc2nc(C3=NCCN3)ccc2c1 | inactive | inactive | inactive
c1ccc2c(c1)CCC[C@H]2Nc1nc2ccccc2[nH]1 | inactive | inactive | inactive
CC(N)(Cc1ccc(O)cc1)C(=O)O (centres undefined) | inactive | inactive | inactive
Nc1ncnc2c1ncn2C1CCCO1 (centres undefined) | inactive | inactive | inactive
COc1ccc(C(=O)NCc2cccnc2)cc1C(=O)NCc1cccnc1 | inactive | inactive | inactive
NC(N)=N[C@@H](CCC(=O)O)C(=O)O | inactive | inactive | inactive
NC1C=CC=C(C(=O)O)C1 (centres undefined) | inactive | inactive | inactive
NOCC(=O)O | inactive | inactive | inactive

Structure (SMILES) | Potency [1] | Potency [2] | Potency (Papain (Carica papaya))
NCC(O)(CS(=O)(=O)O)c1ccc(Cl)cc1 (centres undefined) | inactive | inactive | inactive
CCCOC(=O)c1c(-c2ccccc2)nc(CC)c(C(=O)SCC)c1CCC | inactive | inactive | inactive
N=S(=O)(O)Cc1noc2ccccc12 | inactive | inactive | inactive
CC(=O)/C(C)=N/O | inactive | inactive | 2 µM (active)
N[C@@H](CS(=O)O)C(=O)O | inactive | inactive | inactive
CC(C)(C)c1ccc(/C=C/C(=O)Nc2ccc3c(c2)OCCO3)cc1 | inactive | inactive | inactive
NCCCNCCCCNCCCN | inactive | inactive | inactive
CC1CNCCN1S(=O)(=O)c1cccc2cnccc12 (centres undefined) | inactive | inactive | inactive
NC(=O)c1ccccc1 | inactive | inactive | inactive
O=C(O)[C@H]1NCCC[C@H]1C(=O)O | inactive | inactive | inactive
COc1ccccc1N1CCN(CCCCNC(=O)c2ccc3ccccc3c2)CC1 | inactive | inactive | inactive
N[C@H](C(=O)O)[C@H](O)C(=O)O | inactive | inactive | inactive
O=C(O)C1CCNCC1 | inactive | inactive | inactive
O=C(O)C1CN(CCCP(=O)(O)O)CCN1 (centres undefined) | inactive | inactive | inactive
NCCCCN=C(N)N | inactive | inactive | inactive
COC(=O)C(N)Cc1ccc(Cl)cc1 (centres undefined) | inactive | inactive | inactive
OC1(c2ccc(Cl)cc2)CCN(Cc2c[nH]c3ccccc23)CC1 | inactive | inactive | inactive
CC(N)=O | inactive | inactive | inactive
N[C@H]1CONC1=O | inactive | inactive | inactive
Cc1ccc([N+](=O)[O-])cc1S(=O)(=O)N(C)C | inactive | inactive | inactive
CCCn1c(=O)c(C)cn2nc(N)nc12 | inactive | inactive | 28.2 µM (active)
Cc1cccc(C(=O)NCN2CCN(c3ccccc3C#N)CC2)c1 | inactive | inactive | inactive
Oc1cc2c(cc1O)C(c1ccccc1)CNCC2 (centres undefined) | inactive | inactive | inactive
COc1cc(CC(=O)O)ccc1O | inactive | inactive | inactive
NC[C@@H]1O[C@H](c2ccccc2)Cc2c1ccc(O)c2O | inactive | inactive | inactive

Structure (SMILES) | Potency [1] | Potency [2] | Potency (Papain (Carica papaya))
[Li+] | inactive | inactive | inactive
CCC(=O)N1CCN(C(=O)c2ccccc2)CC1 | inactive | inactive | inactive
COCc1nc2c([nH]1)c(=O)n(C)c(=O)n2CC(C)C | inactive | inactive | inactive
CSc1nc(N)c2ncn([C@@H]3O[C@H](COP(=O)(O)OP(=O)(O)O)C(O)[C@H]3O)c2n1 (some centres undefined) | inactive | inactive | inactive
Cn1cc(C(=O)OCC2CCN(CCNS(C)(=O)=O)CC2)c2ccccc21 | inactive | inactive | inactive
CC(C)C[C@H](NC(=O)[C@H](O)[C@H](N)Cc1ccccc1)C(=O)O | inactive | inactive | inactive
Cn1cc(C(F)(F)F)nc1-c1ccc(OCC(O)CNCCOc2ccc(O)c(C(N)=O)c2)cc1 (centres undefined) | inactive | inactive | inactive
NCCS(=O)O | inactive | inactive | inactive
N=C(N)c1ccc(OCCCCCOc2ccc(C(=N)N)cc2)cc1 (tested in a mixture with another compound) | inactive | inactive | inactive
O=c1onc2n1-c1cc(Br)ccc1OC2 | inactive | inactive | inactive
CC(C)C[C@H](NC(=O)C1OC1C(=O)O)C(=O)NCCCCN=C(N)N (some centres undefined) | inactive | inactive | inactive
Cn1c(=O)c2c(nc(/C=C/c3cccc(Cl)c3)n2C)n(C)c1=O | inactive | inactive | 3.55 µM (active)
CCC1(O)CC2CN(CCc3c([nH]c4ccccc34)[C@@](C(=O)OC)(c3cc4c(cc3OC)N(C=O)C3[C@]45CCN4CC=C[C@@](CC)([C@@H](OC(C)=O)[C@]3(O)C(=O)OC)[C@H]45)C2)C1 (some centres undefined) | inactive | inactive | inactive
Nc1ncnc2c1ncn2C1CCCC1 | inactive | inactive | inactive
COc1cc([C@@H]2c3cc4c(cc3[C@H](O)C3COC(=O)[C@@H]32)OCO4)cc(OC)c1OC (some centres undefined) | inactive | inactive | inactive
O=c1[nH]c2ccccc2c2ccccc12 | inactive | inactive | inactive
O=C(O)C1=CCNCC1 | inactive | inactive | inactive
C[C@@H](NCCc1ccc(O)cc1)[C@@H](O)c1ccc(O)cc1 | inactive | inactive | inactive
CC(C)NC[C@H](O)COc1ccc(CC(N)=O)cc1 | inactive | inactive | inactive
O=C(OCCN1CCOCC1)C1(c2ccccc2)CCCCC1 | inactive | inactive | inactive
CN(C)CCC(c1ccc(Br)cc1)c1ccccn1 (centres undefined) | inactive | inactive | inactive
Oc1ccc(Cn2cc[nH]c2=S)cc1 | inactive | inactive | inactive
CN(C)CCCc1cc(C(=O)Nc2ccc(-c3ccncc3)cc2)ccc1O | inactive | inactive | inactive
COc1cc(C(O)C(=O)O)ccc1O (centres undefined) | inactive | inactive | inactive
Cc1cccc(C)c1OCC(N)C(C)C (centres undefined) | inactive | inactive | inactive

Structure (SMILES) | Potency [1] | Potency [2] | Potency (Papain (Carica papaya))
CCN1C(=O)C=CC1=O | inactive | inactive | inactive
O=C(O)C1=CCCNC1 | inactive | inactive | inactive
CCCCCC(O)CCCC(=O)O (centres undefined) | inactive | inactive | inactive
C[N+](C)(C)CC=O | inactive | inactive | inactive
N[C@@H](Cc1ccc(F)cc1)C(=O)O | inactive | inactive | inactive
CC(C)(C)NCC(O)COc1cccc2[nH]c(=O)[nH]c12 (centres undefined) | inactive | inactive | inactive
S=C(S)N1CCCC1 | inactive | inactive | inactive
NC(N)=[N+]1CCc2ccccc2C1 | inactive | inactive | inactive
CC[N+](CC)(CC)CC(=O)Nc1c(C)cccc1C | inactive | inactive | inactive
Cn1c(=O)[nH]c2ncn(C)c2c1=O | inactive | inactive | inactive
Nn1nnc2ccccc21 | inactive | inactive | inactive
N[C@H](C(=O)O)[C@H]1C[C@@H]1C(=O)O | inactive | inactive | inactive
COc1cc(N)c(Cl)cc1C(=O)OCCN1CCCCC1 | inactive | inactive | inactive
CC(=O)[C@H]1CCC2C3CC=C4C[C@@H](OS(=O)(=O)O)CC[C@]4(C)C3CC[C@@]21C (some centres undefined) | inactive | inactive | 28.2 µM (active)
Cc1nc2c(OCc3ccccc3)cccn2c1CC#N | inactive | inactive | inactive
C[C@H]1CC2C3CCC4=CC(=O)C=C[C@]4(C)[C@@]3(Cl)[C@@H](O)C[C@]2(C)[C@@]1(O)C(=O)CO (some centres undefined) | inactive | inactive | inactive
COC1(C2=NCCN2)COc2ccccc2O1 (centres undefined) | inactive | inactive | inactive
COc1cc(CNC(=O)CCCCCCC(C)C)ccc1O | inactive | inactive | inactive
C#CCn1c(=O)c2c(ncn2C)n(C)c1=O | inactive | inactive | inactive
COc1ccc2c(c1)CCC1C2CC[C@@]2(C)C1CC[C@@H]2NCCCCCCN1C(=O)C=CC1=O (some centres undefined) | inactive | inactive | inactive
CSC(=N)N | inactive | inactive | inactive
COc1cc(C(O)CO)ccc1O (centres undefined) | inactive | inactive | inactive
NC1CONC1=O (centres undefined) | inactive | inactive | inactive
